Experimental data as given in PubChem BioAssay (NCI).
Several values for one entry are separate records, joined by “and”; a condition that tells them apart may be missing. Identical values can stand only once. About 79,000 compounds went through this panel and 15% of them were active in at least one assay; those are over-represented in the sample as a whole. Values without a mark were called inactive. Activity calls are given as the source filed them. Rule as the data show it: active = growth inhibition above about 70%; inactive = the rest.

What was measured:
[1] = NCI Yeast Anticancer Drug Screen. Data for the rad50 strain (AID 155);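 also: 0% = growth of vehicle-only cultures of the same strain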; settings: S. cerevisiae rad50 strain growth inhibition, stronger effect = higher value
In short: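 Vehicle-treated cultures provide the reference for the growth inhibition reported for compound-exposed, repair-deficient yeast.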

[2] = NCI Yeast Anticancer Drug Screen. Data for the mec2-1 strain (AID 157); settings: S. cerevisiae mec2-1 strain, stronger effect = higher value
In short: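 Vehicle-treated cultures served as reference for growth inhibition of compound-exposed mec2-1 yeast.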

[3] = NCI Yeast Anticancer Drug Screen. Data for the sgs1 mgt1 strain (AID 161);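 also: 0% = growth of cultures given vehicle only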; settings: S. cerevisiae sgs1 mgt1 strain, stronger effect = higher value
In short: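 Mutant yeast exposed to compound; growth scored against vehicle-only wells.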

[4] = NCI Yeast Anticancer Drug Screen. Data for the cln2 rad14 strain (AID 165);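 also: 0% = growth equal to vehicle treated cultures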; settings: S. cerevisiae cln2 rad14 strain, stronger effect = higher value
In short: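 Each compound was tested on cln2 rad14 yeast. Inhibition of growth was calculated against vehicle-exposed controls.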

[5] = NCI Yeast Anticancer Drug Screen. Data for the bub3 strain (AID 167); settings: S. cerevisiae bub3 mutant strain, stronger effect = higher value
In short: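 Mutant yeast screening strain plus compound; vehicle-treated cultures serve as the 0% inhibition reference.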

[6] = NCI Yeast Anticancer Drug Screen. Data for the mlh1 rad18 strain (AID 175); settings: S. cerevisiae mlh1 rad18 strain growth inhibition, stronger effect = higher value
In short: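 Vehicle-treated cultures served as the reference for growth inhibition in a yeast strain carrying DNA damage repair alterations exposed to each compound.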

[7] = at 5.0 µM (retest, dose inferred, filed as 0.5)
[8] = at 50.0 µM (retest, dose inferred, filed as 5.0)

| Compound | growth inhibition [1, 7] | growth inhibition [1, 8] | growth inhibition ([1]; at 50.0 µM) | growth inhibition [2, 7] | growth inhibition [2, 8] | growth inhibition ([2]; at 50.0 µM) | growth inhibition [3, 7] | growth inhibition [3, 8] | growth inhibition ([3]; at 50.0 µM) | growth inhibition [4, 7] | growth inhibition [4, 8] | growth inhibition ([4]; at 50.0 µM) | growth inhibition [5, 7] | growth inhibition [5, 8] | growth inhibition ([5]; at 50.0 µM) | growth inhibition [6, 7] | growth inhibition [6, 8] | growth inhibition ([6]; at 50.0 µM) |
| --- | --- | --- | --- | --- | --- | --- | --- | --- | --- | --- | --- | --- | --- | --- | --- | --- | --- | --- |
| O=C(CCl)c1ccc(O)cc1 | 16% | 96% (active) | 91.5% (active) | 21% | 98% (active) | 98.2% (active) | 31% | 97% (active) | 97.3% (active) | 7% | 97% (active) | 89.2% (active) | 20% | 98% (active) | 96% (active) | 22% | 98% (active) | 97.8% (active) |
| COc1ccc2c3c(c4cc(OC)c(OC)cc4c2c1)C[C@H]1CCCCN1C3 | 99% (active) | 99% (active) | 92.6% (active) | 99% (active) | 100% (active) | 94.2% (active) | 99% (active) | 99% (active) | 93.8% (active) | 99% (active) | 99% (active) | 92.5% (active) | 99% (active) | 99% (active) | 93.2% (active) | 99% (active) | 99% (active) | 93% (active) |
| NCCBr | 0% | -26% | -8.5% and -19.5% | -1% | 1% | -7.65% and -21.2% | -3% | -4% | 6.55% and -5.6% | 3% | -3% | -23.7% and -8.9% | -25% | -6% | -0.55% and 1.2% | 4% | -2% | 2.25% and -0.05% |
| CCCN1CN(c2ccccc2)C2(CCN(CCCC(=O)c3ccc(F)cc3)CC2)C1=O | 11% | 17% | 35.7% | 7% | 14% | -4.4% | -17% | 12% | 60.5% | 6% | 20% | 15.6% | 4% | 35% | 38.9% | 22% | 30% | 20.4% |
| O=C(N/N=C/c1cc(Cl)cc(Cl)c1[O-])c1ccccc1O.O=C(N/N=C/c1cc(Cl)cc(Cl)c1[O-])c1ccccc1O.[Mn+2] | 57% | 90% (active) | 66.8% | 88% (active) | 87% (active) | 91.3% (active) | 68% | 88% (active) | 47.1% | 77% (active) | 72% (active) | 85% (active) | 89% (active) | 80% (active) | 90.8% (active) | 56% | 87% (active) | 68.2% |
| C[C@H](N)C(=O)N[C@@H]1[C@H]2C(=C(O)C[C@@H](O)[C@@H]2O)C(=O)O[C@]1(C)C(Cl)Cl | 18% | 22% | 17.1% | 7% | 26% | 13.1% | 12% | 25% | 6.6% | 18% | 53% | 44.9% | 7% | 26% | 30.9% | 6% | 25% | 27.4% |
| CC(C)COP(=O)(OCC(C)C)C(=O)Nc1ccc(Cl)cc1 | -1% | 80% (active) | 57.1% | -19% | 44% | 15.2% | 11% | 89% (active) | 24.9% | 9% | 49% | 22.6% | -2% | 58% | 25.1% | 2% | 79% (active) | 33.6% |
| c1ccc([Te][Te]c2ccccc2)cc1 | 62% | 90% (active) | 17.6% | 22% | 68% | 36.2% | 40% | 79% (active) | 75% (active) | 49% | 63% | 71.2% (active) | 52% | 68% | 41.5% | 56% | 88% (active) | 86% (active) |
| ClCCN(CCCl)c1ccc(C=NCCCCN=Cc2ccc(N(CCCl)CCCl)cc2)cc1 | 3% | 82% (active) | 88.8% (active) | 10% | 47% | 47% | 8% | 62% | 82.8% (active) | -10% | 82% (active) | 88.6% (active) | -10% | 3% | 7.15% | 63% | 95% (active) | 85.8% (active) |
